± gives the standard deviation of the averaged measurements.

The subject of the assay is iBMDM (immortalised mouse bone-marrow-derived macrophages), LPS-stimulated. Put plainly: mitochondrial superoxide (MitoSOX fluorescence) fold increase over unstimulated control; higher = more LPS-induced mitochondrial ROS (less inhibition). The note with it: inhibitor concentration: 500 nM; LPS: 100 ng/ml; time after LPS: 1 h. Summed up:
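After 20 h in phenol-red-free 1% FCS/DMEM in black 96-well plates, immortalised mouse bone-marrow-derived macrophages were exposed to kinase inhibitors (500 nM) for 30 min, 1 μM MitoSox for 10 min and then LPS (100 ng/ml). A ClarioStar plate reader recorded fluorescence at 510/580 nm every 60 min for 4 h. The reported mitochondrial superoxide is the mean fold induction versus untreated macrophages over triplicate wells.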
Compound `CNC(=O)c1cc(COc2nnc(Nc3ccc(Cl)cc3)c3ccoc23)ccn1` [Telatinib] registered a mitochondrial superoxide of 1.23 ± 0.036.
With `Nc1cc(C(F)(F)F)c(-c2cc(N3CCOCC3)nc(N3CCOCC3)n2)cn1` [BKM120 (NVP-BKM120, Buparlisib)] the figure was 1.33 ± 0.034; with `CNC(=O)c1nn(C)c2c1C(C)(C)Cc1cnc(Nc3ccc(N4CCN(C)CC4)cc3)nc1-2`, 1.31 ± 0.016; with `Cc1cc(C)nc(NS(=O)(=O)c2ccc(NC(=S)NC(=O)COc3ccc(Br)cc3Cl)cc2)n1`, 1.42 ± 0.087.
`CCCNC(=O)Nc1ccc(Oc2ncnc3cc(OC)c(OC)cc23)cc1Cl`: the mitochondrial superoxide was 1.15 ± 0.055.
To `CN1CCN(c2ccc3nc(-c4c(N)c5c(F)cccc5[nH]c4=O)[nH]c3c2)CC1` [Dovitinib (TKI-258, CHIR-258)] belongs 1.62 ± 0.087.
The compound `CNC(=O)c1ccccc1Sc1ccc2c(/C=C/c3ccccn3)n[nH]c2c1` [Axitinib] gave a mitochondrial superoxide of 1.77 ± 0.17.
With `N#Cc1c(O)c2c(-c3ccc(-c4ccccc4O)cc3)csc2[nH]c1=O` the figure was 1.3 ± 0.051; with `CCn1c(-c2nonc2N)nc2c(C#CC(C)(C)O)ncc(OC[C@H]3CCCNC3)c21`, 1.3 ± 0.025.
To `O=C(O)c1ccc(Nc2ncc3c(n2)-c2ccc(Cl)cc2C(c2c(F)cccc2F)=NC3)cc1` belongs 1.37 ± 0.045; to `COc1cc(Nc2ncc(F)c(Nc3ccc4c(n3)N(COP(=O)(O)O)C(=O)C(C)(C)O4)n2)cc(OC)c1OC` [Fostamatinib (R788)], 1.29 ± 0.026; to `CS(=O)(=O)N1CCc2c(-c3cnc(N)nc3)nc(N3CCOCC3)nc21`, 1.31 ± 0.047.
To `O=c1cc(-c2cccc3c2Sc2ccccc2S3)oc(N2CCOCC2)c1` belongs 1.39 ± 0.034.

The record behind these values is the supplement of paper PMC7393113.
